Assay outcomes as filed in PubChem BioAssay.
Compounds with a hit are over-represented: about 3.4% of the library has one in this group of screens.
hcDAF12 agonist: activators of H. contortus DAF-12 nuclear receptor | AID 652067 | HEK293 hcDAF-12 lit1-tk-luc reporter, luminescence; 0% DMSO, 100% Δ7-dafachronic acid | 370,000 tested, 1.4% active | activation, % at 6.8 µM;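 active = activation above the mean of all tested compounds plus 3 SD, cut at about 5.5% in these data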;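 note: 100% = response to 3 µM Δ7-dafachronic acid high control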
hgDAF-12 ag: hgDAF-12 agonism, primary luciferase screen. HEK293 GAL4-hgDAF12 UAS-luciferase reporter, agonist luminescence; normalized to butyrate control. activation, % at 6.8 µM. 370,000 tested, 1.8% active. AID 687014;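 active = activation above a cutoff set at the mean of all screened compounds plus 3 SD, cut at about 10% in these data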;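 note: 0% = DMSO wells and 100% = sodium butyrate wells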
ssDAF-12 act: activates DAF-12 receptor from parasite S. stercoralis; HEK293 ssDAF-12/GRIP1 lit1-tk-luc reporter, luminescence; % of 3 µM dafachronic acid response; activation, % at 6.8 µM; 370,000 tested, 1% active; AID 652126;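 active = activation above the mean over all tested compounds plus 3 SD, cut at about 0.9% in these data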;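 note: 0% = DMSO-only wells and 100% = 3 µM delta7-dafachronic acid wells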
NF-kB neuron act: raises NF-kB expression in human neuronal cells; NF-kB reporter expression; hits give high values; AID 1239; 190,000 tested, 1.6% active; fold change at 12.5 µM; in the data active = fold change above about 3.3
APP 5'UTR act: APP 5'UTR luciferase reporter activation; activation, % at 2 µM; SH-SY5Y APP 5'UTR luciferase reporter, luminescence; zero percent = DMSO vehicle wells; 190,000 tested, 1% active; AID 1276;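 active = activation above a set limit, based on mean plus 3 SD of controls, cut at about 140% in these data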
* hit, by the source's call; nt = not tested or not shown; ! = a repeat was not active.

SMILES	hcDAF12 agonist	hgDAF-12 ag	ssDAF-12 act	NF-kB neuron act	APP 5'UTR act
O=C(/C=C/c1ccc2c(c1)OCO2)c1ccc(O)cc1O	1.6	8.0	-0.3	nt	nt
N#Cc1ccccc1COC(=O)c1cc(=O)c2ccccc2o1	6.4*	2.3	-0.8	nt	nt
NC(=O)c1cc(Cc2ccccc2)sc1NC(=O)c1ccco1	2.7	12.8*	-0.3	3.37*	84.4
CSc1nc(N)nc2c1ncn2CC(=O)NCc1ccc2c(c1)OCO2	-0.2	-0.1	-0.9	nt	nt
CCCCNC(=O)C1CCCN1C(=O)NCc1ccccc1OC (stereo not drawn)	-0.7	0.0	-1.0	nt	nt
O=C(Cc1cccs1)N/N=C/C(Cl)=C/c1ccccc1	3.2	11.5*	-0.7	1.08	64.7
CCOC(=O)CC[C@@]1(C(=O)OCC)C[C@@H](CC(=O)N2CCSCC2)C(=O)N2CCCC=C21	-1.2	0.3	-1.3	nt	nt
Cc1ncsc1C(=O)Nc1nc2c(s1)CC(C)CC2 (stereo not drawn)	3.1	12.8*	0.3	4.64*	120.9
O=C(COC(=O)CNS(=O)(=O)c1ccc(Br)cc1Cl)NC1CC1	0.0	-0.9	-0.6	nt	nt
CCN(CC)C(=O)Oc1ccc2c(=O)c(-c3ccc(OC)cc3)c(C)oc2c1	-1.1	5.5	-2.3	0.9	5.3
CCCn1c(NCc2ccc(N(C)C)cc2)nc2ccccc21	-1.7	3.1	-1.1	1.22	23.5
Cc1cccc(Nc2nnc(SC/C(O)=C(\C#N)c3nc4ccccc4[nH]3)s2)c1C	4.8	2.3	1.0*	0.61	-7.7
COc1ccc2c(c1)Sc1ccc(Cl)cc1N2	0.3	1.7	-1.0	nt	nt
Cc1ccc(-n2ncc3c2ncn2c(C)nnc32)cc1C	0.5	5.0	-1.1	3.37*	24.8
COc1ccc(CCNc2nnc(Sc3nnnn3-c3ccccc3)s2)cc1OC	-1.7	-7.1	-0.8	3.74*	-93.9
CC(=O)N1CCCN(S(=O)(=O)c2ccc3c(c2)n(C)c(=O)c(=O)n3C)CC1	0.2	1.5	-1.5	nt	nt
CCN(C[C@H]1N[C@@](Cc2ccccc2)(C(=O)OC)[C@H]2C(=O)N(C)C(=O)[C@@H]12)C(=O)c1ccc(F)cc1	-0.5	-1.6	-0.9	nt	nt
O=C(Nc1nc2ccccc2[nH]1)c1ccc([N+](=O)[O-])cc1	4.2	9.3	-0.6	3.01	190.4*
CC(C)[C@H](NC(=O)c1ccccc1)C(=O)N1CCC[C@H]1C(=O)NCc1ccccc1	-0.8	1.7	-0.9	nt	nt
CCN1C(=O)C(CC(=O)Nc2ccc(OC)cc2)N(Cc2cccnc2)C1=S (stereo not drawn)	-1.9	-0.5	2.7*	0.97	-12.0
CC(C)NC(=O)N[C@H]1C[C@@H]2O[C@H](CO)CC[C@@H]2O[C@@H]1CCc1ccc(-c2ccccc2F)cc1	-0.2	-0.6	-0.6	nt	nt
O=C(OCc1ccccc1F)c1ccc2c(c1)-c1ccccc1C2=O	nt	nt	nt	4.13*	26.4
Nc1nc(CSCCO)nc(Nc2ccccc2)n1	0.5	1.6	-1.3	1.21	2.8
CC1CCN(c2ccc(C(=O)O)cc2NS(=O)(=O)c2cccc3cccnc23)CC1	-0.2	-0.4	-0.7	nt	nt
N/C(=N\OC(=O)c1ccc(Cl)c(Cl)c1)c1ccccn1	5.5	10.7*	0.6	4.55*	140.4*
SMILES	hcDAF12 agonist	hgDAF-12 ag	ssDAF-12 act	NF-kB neuron act	APP 5'UTR act
COc1ccc(CCN(Cc2cccs2)S(=O)(=O)c2ccc(C)s2)cc1OC	-1.5	0.4	-1.6	nt	nt
O=C(Nc1ccc(-c2noc(-c3cccs3)n2)cc1)c1cccnc1	0.5	3.2	-0.4	3.84*	110.4
Cc1cc(C)nc(NS(=O)(=O)c2ccc(Br)s2)c1	-0.4	-2.4	-1.1	0.99	3.4
CCCc1noc(-c2cccc([N+](=O)[O-])c2)n1	-0.6	1.6	-1.4	1.44	13.3
O=C(C#Cc1ccccc1)Nc1ccccc1F	0.4	11.4*	-0.6	nt	nt
Oc1ccc2ccccc2c1CNc1ccccc1	3.2	5.5	1.7*	nt	nt
O=C(Nc1ccc2c(c1)OCO2)c1cc(C2CCCCN2S(=O)(=O)Cc2ccccc2)on1 (stereo not drawn)	3.8	10.9*	-1.2	nt	nt
COc1ccc(N2C(=O)/C(=C/c3ccc([N+](=O)[O-])cc3)C=C2c2ccccc2)cc1	-1.6	0.3	1.2*	1.04	1.3
CCN1CCN(c2nnc(-c3ccccc3)c3ccccc23)CC1	1.4	-0.8	-1.3	nt	nt
CCC[C@H]1[C@@H](NC(=O)c2cccc(N(C)C)c2)CC[C@@]23CCCN2C(=O)CCC[C@@H]13	-2.6	3.2	-1.7	nt	nt
Cc1ccc2nc(-c3ccc(-c4ccccn4)s3)cn2c1	3.6	11.7*	0.2	nt	nt
O=C(CCS(=O)(=O)c1cccs1)NC1CCCCCC1	1.4	12.1*	-0.3	1.9	16.2
O=C(c1ccc(CSc2nc3ccncc3[nH]2)cc1)N1CCCCCC1	3.6	12.7*	-0.3	nt	nt
CC(/C=N/NC(=O)c1ccncc1)=C\c1ccccc1	0.3	2.8	-1.2	1.38	9.7
O=C(O)c1cccc([N+](=O)[O-])c1C(=O)Nc1cccc2ccccc12	5.2	0.2	-0.3	nt	nt
O=C(Nc1cccc(Cl)c1)c1ccc2c(=O)n3c(nc2c1)CCCCC3	1.1	4.8	-0.3	2.7	202.3*
O=c1oc(-c2ccc(O)c(O)c2)cc2cc(O)cc(O)c12	13.3*	9.2	0.8	nt	nt
COc1ccc2nc3oc(C(=O)N4CCCCC4)cc3cc2c1	4.7	9.6	0.5	6.38*	120.5
Oc1ccc2ccccc2c1N=Nc1ccccc1F	6.4*	0.5	-0.7	nt	nt
CCOc1ccc(NC(=O)c2cnsn2)cc1	2.9	4.2	-0.2	3.54*	152.8*
Cc1n[nH]c(C)c1S(=O)(=O)NC(C)Cc1ccccn1 (stereo not drawn)	1.6	3.4	-1.1	nt	nt
CC(C)(C)Cc1nc(-c2ccccn2)no1	0.9	1.8	0.3	0.48	36.2
Cc1sc(NC(=O)c2ccccc2F)c(CN2CCCCC2)c1C	6.2*	8.5	-0.7	1.76	23.6
COc1ccc(NC(=O)OC(C)C)cc1	4.0	11.1*	-0.4	1.79	89.0
CCOC(=O)[C@]12CCCC3=C1N(CCC3)C(=O)[C@@H](CC(=O)NCCCCc1ccccc1)C2	-1.9	-1.2	-1.2	nt	nt
SMILES	hcDAF12 agonist	hgDAF-12 ag	ssDAF-12 act	NF-kB neuron act	APP 5'UTR act
C[C@@H](C(=O)N=c1sc2ccccc2n1C)N1C(=O)C2CC=CCC2C1=O (stereo partly drawn)	1.3	-1.1	1.0*	nt	nt
CN=c1scc(-c2ccccc2Br)n1/N=C/c1ccc[nH]1	nt	nt	nt	1.18	174.2*
COC(=O)[C@@]12CCCCC3=C1N(CCC3)C(=O)[C@H]2CC(=O)N1CCSCC1	-1.1	0.4	1.5*	nt	nt
CC(C)OC(=O)NCN1C(=O)C2C3C=CC(C3)C2C1=O (stereo not drawn)	-1.5	11.1*	-0.3	1.05	2.9
N=C(N)N=Nc1c(O)[nH]c2ccc(Br)cc12	0.1	-2.8	-1.1	1.1	11.4
COc1ccc(CN2CCC(CNC(=O)NCc3ccccc3)CC2)cc1	-1.5	-1.4	-1.2	nt	nt
CN(C)/C=C(\C#N)C(=O)Nc1ccc(F)c(Cl)c1	1.0	3.3	1.3*	nt	nt
Cc1ccnc2nc(C(=O)Nc3ccc4c(c3)OCO4)nn12	3.0	9.2	0.3	4.05*	40.1
Cn1ccnc1CN1CCC[C@]2(CC[C@H](CCC#N)O2)C1	1.4	-0.2	-1.7	nt	nt
